Results on 50 molecules are retold here after ChEMBL document CHEMBL2218924, “A broad activity screen in support of a chemogenomic map for kinase signalling research and drug discovery” (Biochem J, 2013).

Assay [1] concerns the target Tyrosine-protein kinase Fer (Homo sapiens) (UniProt P16591). The following applies: at 10 µM.
Assay [2] deals with Tyrosine-protein kinase Fes/Fps (Homo sapiens) (UniProt P07332). The following applies: at 1 µM.
The target is the same in assay [3]. The following applies: at 10 µM.
Assay [4] concerns the target Tyrosine-protein kinase Fgr (Homo sapiens) (UniProt P09769). The following applies: at 1 µM.
The target is the same in assay [5]. Particulars: at 10 µM.
The target in assay [6] is Vascular endothelial growth factor receptor 1 (Homo sapiens) (UniProt P17948). The following applies: at 1 µM.
For assay [7] the target is unchanged. Particulars: at 10 µM.
Assay [8] concerns the target Receptor-type tyrosine-protein kinase FLT3 (Homo sapiens) (UniProt P36888). The following applies: at 1 µM.
The target is the same in assay [9]. The following applies: at 10 µM.
In assay [10] the target is Vascular endothelial growth factor receptor 3 (Homo sapiens) (UniProt P35916). Particulars: at 1 µM.
Sequence of Vascular endothelial growth factor receptor 3 (Homo sapiens) (P35916 whole entry): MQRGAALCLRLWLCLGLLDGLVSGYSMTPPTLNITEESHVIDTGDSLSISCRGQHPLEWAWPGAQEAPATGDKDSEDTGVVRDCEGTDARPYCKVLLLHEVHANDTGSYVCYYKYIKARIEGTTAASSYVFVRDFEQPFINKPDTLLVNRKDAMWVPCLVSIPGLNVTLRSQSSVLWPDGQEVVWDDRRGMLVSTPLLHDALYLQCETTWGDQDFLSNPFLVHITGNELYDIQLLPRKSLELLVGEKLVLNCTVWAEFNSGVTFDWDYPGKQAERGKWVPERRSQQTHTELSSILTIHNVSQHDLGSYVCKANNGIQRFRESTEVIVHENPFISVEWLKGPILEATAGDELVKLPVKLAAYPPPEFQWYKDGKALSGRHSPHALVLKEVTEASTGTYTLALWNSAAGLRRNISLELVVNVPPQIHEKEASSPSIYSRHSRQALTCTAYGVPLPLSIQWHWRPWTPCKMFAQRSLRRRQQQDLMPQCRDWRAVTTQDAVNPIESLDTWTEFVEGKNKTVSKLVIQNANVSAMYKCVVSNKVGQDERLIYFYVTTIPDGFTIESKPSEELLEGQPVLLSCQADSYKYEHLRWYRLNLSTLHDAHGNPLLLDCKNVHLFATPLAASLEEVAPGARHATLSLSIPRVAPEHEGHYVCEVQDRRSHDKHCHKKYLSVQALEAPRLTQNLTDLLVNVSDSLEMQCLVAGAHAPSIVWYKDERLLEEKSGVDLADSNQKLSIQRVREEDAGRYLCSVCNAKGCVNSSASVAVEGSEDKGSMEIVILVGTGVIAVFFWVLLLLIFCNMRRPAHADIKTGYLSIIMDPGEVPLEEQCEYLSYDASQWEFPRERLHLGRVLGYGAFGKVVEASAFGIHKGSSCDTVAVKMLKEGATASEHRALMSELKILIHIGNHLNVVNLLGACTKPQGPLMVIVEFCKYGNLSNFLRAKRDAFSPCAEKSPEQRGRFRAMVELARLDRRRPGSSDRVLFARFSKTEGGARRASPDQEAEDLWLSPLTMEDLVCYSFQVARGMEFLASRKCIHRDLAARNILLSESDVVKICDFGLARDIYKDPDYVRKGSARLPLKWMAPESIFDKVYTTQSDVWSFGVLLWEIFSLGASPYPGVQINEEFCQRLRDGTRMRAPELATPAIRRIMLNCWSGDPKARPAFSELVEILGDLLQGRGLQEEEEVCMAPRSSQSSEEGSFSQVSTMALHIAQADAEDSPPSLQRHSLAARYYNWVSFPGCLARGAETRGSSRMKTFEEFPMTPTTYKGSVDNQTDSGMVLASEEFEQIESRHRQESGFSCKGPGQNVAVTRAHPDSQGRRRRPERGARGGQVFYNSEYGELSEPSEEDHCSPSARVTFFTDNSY
The target is the same in assay [11]. The following applies: at 10 µM.
Assay [12] addresses Macrophage colony-stimulating factor 1 receptor (Homo sapiens) (UniProt P07333). The following applies: at 1 µM.
For assay [13] the target is unchanged. Particulars: at 10 µM.
For assay [14], the target named is Tyrosine-protein kinase Fyn (Homo sapiens) (UniProt P06241). The following applies: at 1 µM.
For assay [15] the target is unchanged. The following applies: at 10 µM.
Assay [16] concerns the target T1, Mitogen-activated protein kinase kinase kinase kinase 2 (Homo sapiens) (UniProt Q12851).
T1 sequence (whole entry): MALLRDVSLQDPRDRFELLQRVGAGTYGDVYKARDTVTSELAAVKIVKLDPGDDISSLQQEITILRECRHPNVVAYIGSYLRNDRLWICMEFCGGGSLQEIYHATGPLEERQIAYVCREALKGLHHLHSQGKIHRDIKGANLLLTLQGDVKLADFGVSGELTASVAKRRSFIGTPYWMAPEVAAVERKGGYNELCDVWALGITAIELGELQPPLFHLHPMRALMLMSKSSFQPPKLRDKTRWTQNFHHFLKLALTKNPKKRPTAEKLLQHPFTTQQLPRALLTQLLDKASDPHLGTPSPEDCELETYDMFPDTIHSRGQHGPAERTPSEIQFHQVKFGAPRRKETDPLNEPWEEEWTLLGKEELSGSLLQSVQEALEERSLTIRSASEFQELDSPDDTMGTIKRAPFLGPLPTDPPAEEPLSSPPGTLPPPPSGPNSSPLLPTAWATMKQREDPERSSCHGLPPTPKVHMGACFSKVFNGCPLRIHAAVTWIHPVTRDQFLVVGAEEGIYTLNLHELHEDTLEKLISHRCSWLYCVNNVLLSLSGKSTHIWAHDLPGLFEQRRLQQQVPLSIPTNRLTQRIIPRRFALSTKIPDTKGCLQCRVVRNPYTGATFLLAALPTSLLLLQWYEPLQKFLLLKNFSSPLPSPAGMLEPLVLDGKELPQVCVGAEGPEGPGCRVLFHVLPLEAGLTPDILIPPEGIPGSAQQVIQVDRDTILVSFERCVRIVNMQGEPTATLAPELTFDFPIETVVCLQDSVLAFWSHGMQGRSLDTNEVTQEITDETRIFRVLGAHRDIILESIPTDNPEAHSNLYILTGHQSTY
The following applies: at 1 µM.

Assay [17] concerns the target T1, Mitogen-activated protein kinase kinase kinase kinase 2 (Homo sapiens). The following applies: at 10 µM.
For assay [18], the target named is G protein-coupled receptor kinase 5 (Homo sapiens) (UniProt P34947). The following applies: at 1 µM.
Sequence of G protein-coupled receptor kinase 5 (Homo sapiens) (P34947 whole entry, looked up): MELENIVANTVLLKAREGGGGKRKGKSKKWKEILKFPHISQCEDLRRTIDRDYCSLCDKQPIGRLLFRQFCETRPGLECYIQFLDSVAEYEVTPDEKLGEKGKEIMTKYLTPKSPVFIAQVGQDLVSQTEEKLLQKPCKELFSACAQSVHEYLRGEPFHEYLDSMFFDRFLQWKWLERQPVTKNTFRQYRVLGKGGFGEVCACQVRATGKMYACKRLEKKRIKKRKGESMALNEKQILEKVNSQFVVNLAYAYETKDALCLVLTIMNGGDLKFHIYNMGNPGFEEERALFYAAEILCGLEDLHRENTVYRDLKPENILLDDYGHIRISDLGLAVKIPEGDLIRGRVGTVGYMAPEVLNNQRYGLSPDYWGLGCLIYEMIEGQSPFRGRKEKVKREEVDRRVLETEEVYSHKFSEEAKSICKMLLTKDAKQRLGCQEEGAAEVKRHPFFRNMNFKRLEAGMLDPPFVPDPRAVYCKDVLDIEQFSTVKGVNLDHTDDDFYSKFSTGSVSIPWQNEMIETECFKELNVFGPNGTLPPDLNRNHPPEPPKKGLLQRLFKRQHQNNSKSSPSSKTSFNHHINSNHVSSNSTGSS
Assay [19] shares this target. The following applies: at 10 µM.
Assay [20] addresses G protein-coupled receptor kinase 6 (Homo sapiens) (UniProt P43250). The following applies: at 1 µM.

Sequence of Macrophage colony-stimulating factor 1 receptor (Homo sapiens) (P07333 whole entry): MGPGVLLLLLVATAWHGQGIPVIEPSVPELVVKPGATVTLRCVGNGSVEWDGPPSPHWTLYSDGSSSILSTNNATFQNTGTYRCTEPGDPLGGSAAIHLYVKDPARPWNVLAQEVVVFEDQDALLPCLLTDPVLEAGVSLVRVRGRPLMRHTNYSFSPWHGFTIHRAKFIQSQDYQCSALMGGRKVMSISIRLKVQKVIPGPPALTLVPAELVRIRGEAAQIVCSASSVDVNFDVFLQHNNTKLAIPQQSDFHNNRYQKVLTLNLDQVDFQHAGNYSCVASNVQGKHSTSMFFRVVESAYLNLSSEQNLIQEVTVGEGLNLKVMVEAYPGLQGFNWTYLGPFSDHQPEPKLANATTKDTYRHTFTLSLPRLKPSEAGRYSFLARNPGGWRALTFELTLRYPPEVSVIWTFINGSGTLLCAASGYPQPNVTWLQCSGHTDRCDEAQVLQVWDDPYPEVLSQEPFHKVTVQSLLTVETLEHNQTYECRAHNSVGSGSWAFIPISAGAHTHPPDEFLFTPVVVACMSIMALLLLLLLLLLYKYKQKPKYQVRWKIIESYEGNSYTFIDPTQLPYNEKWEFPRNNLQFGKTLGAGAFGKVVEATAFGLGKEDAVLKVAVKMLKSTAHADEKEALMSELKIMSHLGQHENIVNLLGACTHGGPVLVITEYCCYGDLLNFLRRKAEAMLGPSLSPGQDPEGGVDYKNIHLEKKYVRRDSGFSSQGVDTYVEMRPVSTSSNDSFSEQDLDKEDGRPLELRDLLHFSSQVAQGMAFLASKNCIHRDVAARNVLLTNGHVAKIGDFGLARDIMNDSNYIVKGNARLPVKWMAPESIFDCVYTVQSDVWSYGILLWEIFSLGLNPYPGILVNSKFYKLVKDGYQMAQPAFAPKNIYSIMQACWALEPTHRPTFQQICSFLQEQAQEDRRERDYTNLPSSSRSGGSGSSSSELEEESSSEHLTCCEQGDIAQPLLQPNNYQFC
Sequence of Receptor-type tyrosine-protein kinase FLT3 (Homo sapiens) (P36888 whole entry): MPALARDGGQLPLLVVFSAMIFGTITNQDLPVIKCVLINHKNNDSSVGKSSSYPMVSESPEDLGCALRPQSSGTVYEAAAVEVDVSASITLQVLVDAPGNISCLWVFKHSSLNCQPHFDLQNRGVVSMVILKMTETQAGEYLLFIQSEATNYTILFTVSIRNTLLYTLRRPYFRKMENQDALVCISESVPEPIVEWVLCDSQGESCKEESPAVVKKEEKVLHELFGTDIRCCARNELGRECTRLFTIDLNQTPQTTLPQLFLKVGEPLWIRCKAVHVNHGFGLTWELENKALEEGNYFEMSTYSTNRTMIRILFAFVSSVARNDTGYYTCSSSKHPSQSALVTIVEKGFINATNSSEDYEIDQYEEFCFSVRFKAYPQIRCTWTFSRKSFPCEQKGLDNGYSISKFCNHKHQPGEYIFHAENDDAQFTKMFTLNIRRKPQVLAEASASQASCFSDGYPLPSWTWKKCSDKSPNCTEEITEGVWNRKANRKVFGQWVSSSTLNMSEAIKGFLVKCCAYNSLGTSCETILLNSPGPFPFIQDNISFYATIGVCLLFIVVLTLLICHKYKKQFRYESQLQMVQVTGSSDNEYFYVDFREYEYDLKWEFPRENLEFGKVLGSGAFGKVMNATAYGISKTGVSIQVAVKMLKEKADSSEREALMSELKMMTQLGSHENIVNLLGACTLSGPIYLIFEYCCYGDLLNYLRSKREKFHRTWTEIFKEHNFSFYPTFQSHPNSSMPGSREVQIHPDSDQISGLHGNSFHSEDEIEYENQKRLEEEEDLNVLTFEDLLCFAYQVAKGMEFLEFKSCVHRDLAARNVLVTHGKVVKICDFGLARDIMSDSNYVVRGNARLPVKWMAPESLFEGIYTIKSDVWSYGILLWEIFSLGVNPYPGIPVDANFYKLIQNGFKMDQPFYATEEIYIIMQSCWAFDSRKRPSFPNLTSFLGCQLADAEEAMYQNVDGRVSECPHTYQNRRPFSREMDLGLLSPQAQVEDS
Sequence of Tyrosine-protein kinase Fer (Homo sapiens) (P16591 whole entry, looked up): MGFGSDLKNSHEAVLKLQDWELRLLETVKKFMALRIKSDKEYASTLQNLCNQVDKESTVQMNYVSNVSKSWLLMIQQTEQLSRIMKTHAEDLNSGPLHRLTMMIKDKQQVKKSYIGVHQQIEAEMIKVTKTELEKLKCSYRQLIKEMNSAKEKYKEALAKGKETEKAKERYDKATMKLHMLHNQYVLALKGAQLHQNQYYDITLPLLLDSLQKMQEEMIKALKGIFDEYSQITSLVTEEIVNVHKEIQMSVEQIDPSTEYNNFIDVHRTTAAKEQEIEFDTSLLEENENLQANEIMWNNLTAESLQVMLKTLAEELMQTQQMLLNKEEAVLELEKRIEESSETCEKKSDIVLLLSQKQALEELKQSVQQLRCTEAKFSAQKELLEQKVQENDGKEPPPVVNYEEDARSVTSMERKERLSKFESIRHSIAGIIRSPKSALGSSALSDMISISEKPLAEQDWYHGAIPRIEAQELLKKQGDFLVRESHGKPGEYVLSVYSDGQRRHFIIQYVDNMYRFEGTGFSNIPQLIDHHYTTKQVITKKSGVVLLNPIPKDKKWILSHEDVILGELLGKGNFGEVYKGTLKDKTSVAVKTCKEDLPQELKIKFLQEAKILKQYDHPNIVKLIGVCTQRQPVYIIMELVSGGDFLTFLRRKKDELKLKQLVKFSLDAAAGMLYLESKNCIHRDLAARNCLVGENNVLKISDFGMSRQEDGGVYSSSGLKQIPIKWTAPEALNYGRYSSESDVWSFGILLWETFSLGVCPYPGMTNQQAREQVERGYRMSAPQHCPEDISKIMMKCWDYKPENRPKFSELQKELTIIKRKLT

In the case of `O=c1[nH]c2ccccc2n1C1CCN(Cc2ccc(-c3nc4cc5[nH]cnc5cc4nc3-c3ccccc3)cc2)CC1`, the residual activity in [1] stood at 99%; in assay [2], 120%; in assay [3], 97%; in assay [4], 107%; in [5], 83%; in assay [6], 103%. For the same molecule, the residual activity in assay [7] turned out to be 86%; in assay [8], 95%; in [9], 38%; in assay [10] it was 100%; in assay [11], 59%; in assay [12], 55%. Moreover, the residual activity in assay [13] came out at 51%; in assay [14] it was 95%; in assay [15] it was 72%; in assay [16], 101%; in assay [17] it was 80%; in [18], 103%. The values for the residual activity in assay [19] and in assay [20] were 85% and 100%, respectively.

With `CCc1nc(-c2ccc(OC)cc2)[nH]c1-c1ccncc1`, the residual activity in assay [1] came to 101%; in assay [2], 109%; in assay [3], 105%; in assay [4], 111%; in assay [5], 102%; in [10], 100%. Moreover, the residual activity was determined as 77% in assay [11]; 78% in assay [12]; 71% in assay [13]; 75% in assay [14]; 72% in assay [15].

Consider `c1cc(-c2cnn3cc(-c4ccc(OCCN5CCCCC5)cc4)cnc23)ccn1`, for which the residual activity turned out to be 87% in [2]; 31% in [3]; 28% in assay [4]; 2% in assay [5]; 0% in assay [6]; 0% in assay [7]. Further, the residual activity was 0% in assay [8]; -1% in assay [9]; 1% in assay [10]; 0% in [11]; 3% in assay [12]; 1% in assay [13]. For the same molecule, the residual activity in [14] stood at 11%; in assay [15] it was 1%; in assay [16], 10%; in [17] it was 1%; in assay [20], 101%.

For `C[S+]([O-])c1ccc(-c2nc(-c3ccc(F)cc3)c(-c3ccncc3)[nH]2)cc1` (stereo not drawn), the residual activity was found to be 109% in [1]; 112% in assay [2]; 105% in assay [3]; 87% in [4]; 51% in assay [5]; 101% in assay [6]. The residual activity in assay [7] turned out to be 39%; in assay [9], 82%; in assay [10] it was 93%; in [11], 42%; in assay [12] it was 109%; in assay [13], 52%. Further, the residual activity was 76% in [14]; 35% in [15]; 104% in [16]; 100% in assay [17]; 109% in assay [18]; 104% in [19]. For the same molecule, the residual activity in [20] amounted to 107%.

With `CN(C)c1ccc(/C=C2\C(=O)Nc3ccccc32)cc1`, the residual activity worked out at 91% in assay [18] and 97% in assay [20].

On to `O=C1Cc2c([nH]c3ccc(Br)cc23)-c2ccccc2N1`, for which the residual activity in [18] came out at 95%.

Consider `O=c1c(-c2ccc(F)cc2)c(-c2ccncc2)[nH]n1-c1ccc(Cl)cc1`, for which the residual activity in [18] is 101%; in assay [20] it was 99%.

For the molecule `CCC(=O)Nc1ccc2ncnc(Nc3cccc(Br)c3)c2c1`, the residual activity in assay [18] turned out to be 114%; in [20], 97%.

With `COc1ccc(C(=O)Nc2sc3c(c2C(N)=O)CCCC3)cc1OC`, the residual activity in assay [18] turned out to be 91%; in assay [20], 90%.

In the case of `CC(C)n1cnc2c(NCc3ccccc3)nc(NCCCO)nc21`, the results for the residual activity in assay [18] and in assay [20] were 101% and 96%, respectively.

Turning to `CC[n+]1c(/C=C/N(C)c2ccccc2)n(-c2ccccc2)c2ccc(-c3nc4ccccc4s3)cc21`, the residual activity in assay [18] was determined as 108%; in assay [20], 101%.

On to `Cc1cncc2cccc(S(=O)(=O)N3CCCN(C(=O)CN)C[C@H]3C)c12`, for which the residual activity in assay [18] is 98%; in assay [20], 84%.

Consider `O=Nc1c(-c2c(O)[nH]c3ccccc23)[nH]c2ccccc12`, for which the results for the residual activity in [18] and in [20] were 92% and 81%, respectively.

Take `CN(C)CCCn1cc(C2=C(c3c[nH]c4ccccc34)C(=O)NC2=O)c2ccccc21`: the residual activity came to 61% in assay [18] and 87% in assay [20].

In the case of `NC(=O)c1ccc2[nH]c(-c3ccc(Oc4ccc(Cl)cc4)cc3)nc2c1`, the residual activity in assay [18] and in assay [20] was 93% each time.

Regarding `O=C1C(Cl)=C(N2C(=O)CCC2=O)C(=O)c2ccccc21`, the residual activity in assay [18] was 98%; in assay [20], 88%.

Take `Nc1ccc2ncnc(NCCc3ccc(Oc4ccccc4)cc3)c2c1`: the residual activity worked out at 104% in assay [18] and 105% in [20].

As for `Cn1cnc2cc3c(Nc4cccc(Br)c4)ncnc3cc21`, the values for the residual activity in assay [18] and in assay [20] were 109% and 97%, respectively.

As to `CC(=O)O/N=C1\C(=C2\C(=O)Nc3cc(Br)ccc32)Nc2ccccc21`, the residual activity was found to be 98% in assay [18] and 86% in assay [20].

Take `Oc1ccc(Nc2nc(-c3ccc(Cl)cc3)cs2)cc1`: the residual activity was 102% in assay [18] and 103% in assay [20].

Take `Cn1sc(=O)n(Cc2ccccc2)c1=O`: the residual activity in assay [18] and in assay [20] was 88% throughout.

In the case of `CCCC(=O)Oc1ccc2[nH]c(C(=O)c3cc4ccccc4[nH]3)cc2c1`, the residual activity in assay [18] came to 104%; in [20], 93%.

For the molecule `O=c1cc(N2CCOCC2)oc2c1ccc1ccccc12`, the figures for the residual activity in [18] and in assay [20] were 103% and 96%, respectively.

Regarding `CC(C)(C)c1nc2c3ccc(F)cc3c3c(=O)[nH]ccc3c2[nH]1`, the residual activity in assay [18] worked out at 72%; in [20] it was 59%.

Turning to `Oc1ccc(-c2nc(-c3ccc(F)cc3)c(-c3ccncc3)[nH]2)cc1`, the residual activity in [18] and in [20] was 109% in each case.

On to `Cn1cc(/C=C2\C(=O)Nc3ccc(S(N)(=O)=O)cc32)c2ccccc21`, for which the results for the residual activity in [18] and in assay [20] were 62% and 96%, respectively.

For `O=C1Nc2cc(Br)ccc2/C1=C1/Nc2ccccc2/C1=N\O`, the residual activity in assay [18] and in assay [20] was 89% in each case.

Take `O=C1NC(=O)c2c1c1c3ccccc3[nH]c1n1cncc21`: the values for the residual activity in [18] and in [20] were 83% and 82%, respectively.

Take `O=C(NC(NC(=S)Nc1ccc(F)c([N+](=O)[O-])c1)C(Cl)(Cl)Cl)C(c1ccccc1)c1ccccc1` (stereo not drawn): the residual activity in [18] is 90%; in [20], 100%.

`Nc1cccc(-c2cc3c(Oc4cccc(O)c4)ncnc3[nH]2)c1`: the residual activity was found to be 92% in [18] and 93% in assay [20].

Regarding `COc1ccc(OC)c2c(=S)c3ccccc3[nH]c12`, the residual activity in assay [18] came to 94%; in assay [20], 98%.

Turning to `Oc1c2ccccc2c2c3c(cccc13)N=N2`, the residual activity in assay [18] came to 84%; in assay [20] it was 87%.

`Cc1nc2cc3nc(-c4cccs4)cnc3cc2n1C`: the residual activity in assay [18] turned out to be 113%; in assay [20] it was 103%.

With `O=[N+]([O-])c1ccc(-c2nc(-c3ccc(F)cc3)c(-c3ccncc3)[nH]2)cc1`, the residual activity in assay [18] is 101%; in assay [20] it was 102%.

`O=C(O)c1ccc2c3c1cccc3c(=O)n1c3ccccc3nc21`: the residual activity in [18] turned out to be 95%; in assay [20], 100%.

Take `CC(=O)c1ccc(N2CCOCC2)cc1O`: the residual activity in assay [18] was found to be 105%; in [20], 95%.

Take `Cc1cccc(-c2[nH]c(C(C)(C)C)nc2-c2ccc3c(c2)OCO3)n1`: the figures for the residual activity in assay [18] and in [20] were 105% and 103%, respectively.

With `c1ccc(-c2n[nH]cc2-c2ccnc3ccccc23)nc1`, the residual activity came out at 103% in [18] and 96% in assay [20].

Consider `CCCCc1c(-c2ccc(O)cc2)[nH]c2nccnc12`, for which the residual activity turned out to be 93% in assay [18] and 98% in assay [20].

For `COc1ccc(CNc2nc(N(CCO)CCO)nc3c2ncn3C(C)C)cc1`, the residual activity stood at 89% in [18] and 95% in [20].

For `Cc1ccc(NC2=CC(=O)c3sc(C)nc3C2=O)cc1`, the figures for the residual activity in [18] and in [20] were 93% and 96%, respectively.

In the case of `CCOc1cc2ncnc(Nc3cccc(Br)c3)c2cc1OCC`, the results for the residual activity in assay [18] and in assay [20] were 97% and 100%, respectively.

Regarding `O=c1cc(N2CCNCC2)oc2c(-c3ccccc3)cccc12`, the figures for the residual activity in [18] and in assay [20] were 81% and 102%, respectively.

For `O=C1NC(=O)/C(=C\c2ccc3nccnc3c2)S1`, the residual activity in [18] came to 103%; in assay [20], 90%.

`O=C1c2ccccc2-[n+]2ccc3c([nH]c4ccccc43)c21`: the residual activity came out at 91% in assay [18] and 88% in assay [20].

`Nc1n[nH]c2nc3ccccc3nc12`: the residual activity is 98% in assay [18] and 93% in assay [20].

Regarding `CO[C@H]1[C@@H](OC)C[C@H](C)[C@@H](OC)C2=CC(=O)C=C(NC(=O)/C(C)=C/C=C/[C@H](OC)[C@@H](OC(N)=O)/C(C)=C/[C@@H]1C)C2=O`, the residual activity was found to be 70% in assay [18] and 97% in [20].

With `CC(C)n1cnc2/c(=N/c3cccc(Cl)c3)nc(NCCO)[nH]c21`, the residual activity in assay [18] was 92%; in assay [20] it was 90%.

For `Cc1nc(-c2ccccc2)c(-c2ccncc2)o1`, the residual activity was determined as 104% in assay [18] and 103% in assay [20].

As for `COc1cc2ncnc(Nc3ccc(Oc4ccccc4)cc3)c2cc1OC`, the residual activity in [18] is 90%; in assay [20], 93%.
